From PubChem BioAssay AID1671190 (National Center for Advancing Translational Sciences (NCATS), 2021)
About 6,100 (1.1%) of roughly 580,000 compounds were called active. Roughly 15% stayed inconclusive and do not appear here. The entries come from a sample that favours actives as a whole. A number with no mark means an inactive call. Calls follow the shape of the dose curve; as a rule, active = well fitted inhibition curve with a large enough effect; inconclusive = small, poorly fitted or top-dose-only effect, or another doubt; inactive = no such curve, though single readings can be large or run the other way.

target: Polyunsaturated fatty acid lipoxygenase ALOX12 (Homo sapiens) (UniProt P18054); assay: Primary qHTS assay for inhibitors of human arachidonate 12S-lipoxygenase (ALOX12): Round 2; conditions: purified 12hLO, xylenol orange hydroperoxide absorbance; series mostly up to 108 µM; activity change, negative = inhibition: at the top concentration
Sequence (P18054 whole entry, looked up): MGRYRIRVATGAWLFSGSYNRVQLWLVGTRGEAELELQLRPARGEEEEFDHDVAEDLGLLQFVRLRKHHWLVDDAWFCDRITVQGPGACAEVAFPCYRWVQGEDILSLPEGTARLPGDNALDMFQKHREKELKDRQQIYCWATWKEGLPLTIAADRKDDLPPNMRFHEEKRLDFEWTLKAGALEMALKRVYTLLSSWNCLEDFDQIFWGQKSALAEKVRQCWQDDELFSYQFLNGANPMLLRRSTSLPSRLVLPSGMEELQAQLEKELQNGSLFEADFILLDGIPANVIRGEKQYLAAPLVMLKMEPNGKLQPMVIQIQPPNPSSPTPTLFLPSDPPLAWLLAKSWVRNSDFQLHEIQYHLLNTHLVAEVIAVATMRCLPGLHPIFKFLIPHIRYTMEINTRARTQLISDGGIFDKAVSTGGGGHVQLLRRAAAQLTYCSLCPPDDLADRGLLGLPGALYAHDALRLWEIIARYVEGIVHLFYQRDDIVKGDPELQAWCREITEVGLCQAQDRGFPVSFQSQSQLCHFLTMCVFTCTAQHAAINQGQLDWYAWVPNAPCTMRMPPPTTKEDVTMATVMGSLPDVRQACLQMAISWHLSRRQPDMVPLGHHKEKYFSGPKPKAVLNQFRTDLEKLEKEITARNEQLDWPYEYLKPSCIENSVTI
Procedure, shortened: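 Purified human 12hLO at 150 nM in 25 mM Hepes, 0.01% Triton X-100, pH 7.0, preincubated 15 min at room temperature with compound. Reaction started with 40 uM arachidonic acid, 30 min at room temperature. Hydroperoxide measured by Fe-xylenol orange, 573/405 nm absorbance ratio.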
% is scaled to controls: 0 for no effect and ±100 for the full control effect; potency is read from the fitted curve at half-maximal effect.

Row | SMILES | activity change, negative = inhibition | Potency
1 | Cc1ccccc1-c1cc(-c2ccccc2C)[nH]n1 | -23.8% | 
2 | CN1Cc2ncnc(NCc3cccs3)c2CN(c2ccccc2)C1=O | -6.3% | 
3 | CC(Oc1ccc(-c2ccccc2)cc1)C(N)=O (configuration not stated) | 47.2% | 
4 | COc1ccc2cc(C(=O)N3CCN(S(=O)(=O)c4ccccc4C(F)(F)F)CC3)c(C)nc2c1 | 16.8% | 
5 | Oc1c(Cl)cc(Cl)c(Cl)c1Cc1c(O)c(Cl)cc(Cl)c1Cl |  | 7.08 µM (active)
6 | O=c1oc2ccccc2cc1S(=O)(=O)c1cccc(Cl)c1 | -19.4% | 
7 | COc1ccc(OC2CN(Cc3cccn3C)C2)cc1 | 5.21% [at 12.5 µM] | 
8 | COc1ccc(C(=O)CSc2nnc(NC(=O)C3CC(=O)N(c4cccc(OC)c4)C3)s2)cc1 (configuration not stated) | 8.34% | 
9 | CC(C)(C)NC(=O)C(Sc1ccccc1)c1ccccc1 (configuration not stated) | -8.61% | 
10 | CS(=O)(=O)c1ccc(-c2csc(NC3CCCCC3)n2)cc1 | -2.88% | 
11 | CCOC(=O)N1CCN(C(=S)Nc2ccc(C)cc2C)CC1 | 0.181% | 
12 | CCc1nnc2sc(-c3cccc(NC(=O)Cc4ccccc4)c3)nn12 | 9.63% | 
13 | CCOc1ccc(-c2nc(CN3CCN(C(=O)Nc4ccccc4OC)CC3)c(C)o2)cc1 | -12% | 
14 | CC(=O)N1CCc2nc(C3CC3)nc(-c3ccc(Cl)cc3)c2C1 | 7.6% [at 176 µM] | 
15 | COc1ccc(-c2cc(N3CCN(C(=O)c4cc(OC)cc(OC)c4)CC3)n[nH]2)cc1 | 55.9% | 
16 | C/C(=N\NC(=O)Cc1ccccc1[N+](=O)[O-])c1cccnc1 | 434% | 
17 | Cc1nc2cc(NC(=O)C3CC(=O)N(CC4CC4)C3)ccc2o1 (configuration not stated) | 0.248% | 
18 | Cc1cc(C(F)(F)F)nn1Cc1nc2c3c4c(sc3ncn2n1)CCC4 | 37.6% | 
19 | CCOc1ccccc1NC(=O)c1cnc(N2CCCCC2)c2ccccc12 | 7.78% | 
20 | CCN(CC(=O)Nc1cc(Cl)ccc1C)C(=O)CSCc1ccccc1 | 5.18% | 
21 | CCN(CC)CCCNC(=O)c1ccc2c(=O)n(Cc3ccc4c(c3)OCO4)c(=S)[nH]c2c1 |  | 39.8 µM (active)
22 | COc1ccc(C(=O)NCCSc2ccccc2C)cc1 | 0% | 
23 | O=C(COc1ncnc2ccccc12)Nc1cc(F)ccc1F | 1.32% | 
24 | O=C(Cc1ccc(Cl)cc1)Oc1ccc2ccccc2c1 | 23.8% | 
25 | Cc1cccc(NC(c2cccc(F)c2)c2ccc3ccc(C)nc3c2O)n1 (configuration not stated) |  | 25.1 µM (active)
26 | CCOC(=O)C1Nc2ccc(C(F)(F)F)cc2C2C=CCC12 (configuration not stated) |  | 17.8 µM (active)

Row | SMILES | activity change, negative = inhibition | Potency
27 | COc1cccc(CN(C(=O)c2oc3cc(Br)ccc3c2C)C2CCS(=O)(=O)C2)c1 (configuration not stated) | -12.2% | 
28 | CC(C)N(C(=O)COC(=O)/C=C/c1cccc2cccnc12)c1ccccc1 | -2.31% | 
29 | Cc1ccc(N/N=C/C=C/c2ccccc2)cc1Cl |  | 2.82 µM (active)
30 | CN(Cc1ccc(F)cc1F)C(=O)COc1ccc2ccc(=O)oc2c1 | -53.2% | 
31 | N#Cc1ccc(-c2cccs2)nc1SCc1ccc(Br)cc1 | -27.6% | 
32 | CCCOc1c(OC)cccc1C1CC(=O)Nc2c1c(C)nn2-c1ccc(OC)nn1 (configuration not stated) | -23.2% | 
33 | CCc1ccc(Nc2n[n+](-c3ccccc3)c(-c3cccc(Cl)c3Cl)s2)cc1 |  | 39.8 µM (active)
34 | O=C(CSc1nnc(-c2ccccc2)c2ccccc12)c1ccc2c(c1)OCCCO2 |  | 44.7 µM (active)
35 | Cc1cccnc1C(NC(=O)C1CCN(Cc2ccc(Cl)c(Cl)c2)CC1)c1ccc(Cl)cc1 (configuration not stated) | -10.3% | 
36 | Cn1nc(C2CCN(C(=O)c3cccc(Cl)c3)CC2)[nH]c1=O | 47.3% [at 176 µM] | 
37 | CCOC(=O)N1CCN(Cc2nc3c(c(=O)[nH]c(=O)n3C)n2Cc2ccc(F)cc2)CC1 |  | inactive
38 | O=C(c1ccc2c(c1)N(C(=O)c1ccccc1)CC2)N1CCN(c2ccc(Cl)cc2)CC1 | 38.8% | 
39 | Cc1cc(C(=O)OCC(=O)NC(=O)c2ccccc2)c2ccccc2n1 | 8.94% | 
40 | CCc1cccc(C)c1NC(=O)Cn1ccn(-c2ccccc2)c(=O)c1=O | 27.8% | 
41 | Cc1cccc(NC(=O)CSc2nc(-c3ccco3)cc(C(F)(F)F)n2)c1C | -12.8% | 
42 | CCN1CCC2(CC1)N=C(c1ccc(F)cc1)C(=S)N2C(=O)c1ccc(C)cc1 |  | 50.1 µM (active)
43 | CCOc1ccc2[nH]c(=S)sc2c1 |  | 35.5 µM (active)
44 | O=C(Nc1ccccc1F)c1ccc2c(c1)n(Cc1ccccc1)c(=O)c1ccnn12 | -8.95% | 
45 | COc1cc(CNCCSc2nnnn2C)ccc1OCc1c(F)cccc1Cl | 0% | 
46 | Cc1cc(S(=O)(=O)N2CCCN(C)c3ccccc32)ccc1F | -0.0222% | 
47 | Cc1ccc(/C=C/C(=O)/C=C/c2ccc(C)cc2)cc1 | -13.9% | 
48 | Fc1ccc(N/N=C/c2ccc(-c3ccccc3)cc2)c(F)c1 |  | 2.24 µM (active)
49 | CCC(C)NC(=S)Nc1ccc(C)cc1 (configuration not stated) | -52.6% | 
50 | COc1ccc(C2=C(C)C(=NC(C)C34CC5CC(CC(C5)C3)C4)NS2(=O)=O)cc1 (configuration not stated) | 1.75% | 
51 | C=CCNC(=O)N1CC[C@H]2CC(=O)N(c3ccccc3)CC[C@H]2C1 | 0.74% [at 176 µM] | 
52 | C/C(=N/NC(=S)NCc1ccccc1)c1cccc(C(F)(F)F)c1 |  | 12.6 µM (active)
